# Assay results from ChEMBL document CHEMBL2218924, “A broad activity screen in support of a chemogenomic map for kinase signalling research and drug discovery” (Biochem J, 2013).
# Tests used:
# [1] = biological target: Serine/threonine-protein kinase PAK 5 (Homo sapiens) (UniProt Q9P286); conditions: at 10 µM
# [2] = biological target: Activated CDC42 kinase 1 (Homo sapiens) (UniProt Q07912); conditions: at 1 µM
# [3] = biological target: Activated CDC42 kinase 1 (Homo sapiens) (UniProt Q07912); conditions: at 10 µM
# [4] = biological target: ALK tyrosine kinase receptor (Homo sapiens) (UniProt Q9UM73); conditions: at 1 µM
# ALK tyrosine kinase receptor (Homo sapiens), sequence (Q9UM73 19-1620 limits assumed): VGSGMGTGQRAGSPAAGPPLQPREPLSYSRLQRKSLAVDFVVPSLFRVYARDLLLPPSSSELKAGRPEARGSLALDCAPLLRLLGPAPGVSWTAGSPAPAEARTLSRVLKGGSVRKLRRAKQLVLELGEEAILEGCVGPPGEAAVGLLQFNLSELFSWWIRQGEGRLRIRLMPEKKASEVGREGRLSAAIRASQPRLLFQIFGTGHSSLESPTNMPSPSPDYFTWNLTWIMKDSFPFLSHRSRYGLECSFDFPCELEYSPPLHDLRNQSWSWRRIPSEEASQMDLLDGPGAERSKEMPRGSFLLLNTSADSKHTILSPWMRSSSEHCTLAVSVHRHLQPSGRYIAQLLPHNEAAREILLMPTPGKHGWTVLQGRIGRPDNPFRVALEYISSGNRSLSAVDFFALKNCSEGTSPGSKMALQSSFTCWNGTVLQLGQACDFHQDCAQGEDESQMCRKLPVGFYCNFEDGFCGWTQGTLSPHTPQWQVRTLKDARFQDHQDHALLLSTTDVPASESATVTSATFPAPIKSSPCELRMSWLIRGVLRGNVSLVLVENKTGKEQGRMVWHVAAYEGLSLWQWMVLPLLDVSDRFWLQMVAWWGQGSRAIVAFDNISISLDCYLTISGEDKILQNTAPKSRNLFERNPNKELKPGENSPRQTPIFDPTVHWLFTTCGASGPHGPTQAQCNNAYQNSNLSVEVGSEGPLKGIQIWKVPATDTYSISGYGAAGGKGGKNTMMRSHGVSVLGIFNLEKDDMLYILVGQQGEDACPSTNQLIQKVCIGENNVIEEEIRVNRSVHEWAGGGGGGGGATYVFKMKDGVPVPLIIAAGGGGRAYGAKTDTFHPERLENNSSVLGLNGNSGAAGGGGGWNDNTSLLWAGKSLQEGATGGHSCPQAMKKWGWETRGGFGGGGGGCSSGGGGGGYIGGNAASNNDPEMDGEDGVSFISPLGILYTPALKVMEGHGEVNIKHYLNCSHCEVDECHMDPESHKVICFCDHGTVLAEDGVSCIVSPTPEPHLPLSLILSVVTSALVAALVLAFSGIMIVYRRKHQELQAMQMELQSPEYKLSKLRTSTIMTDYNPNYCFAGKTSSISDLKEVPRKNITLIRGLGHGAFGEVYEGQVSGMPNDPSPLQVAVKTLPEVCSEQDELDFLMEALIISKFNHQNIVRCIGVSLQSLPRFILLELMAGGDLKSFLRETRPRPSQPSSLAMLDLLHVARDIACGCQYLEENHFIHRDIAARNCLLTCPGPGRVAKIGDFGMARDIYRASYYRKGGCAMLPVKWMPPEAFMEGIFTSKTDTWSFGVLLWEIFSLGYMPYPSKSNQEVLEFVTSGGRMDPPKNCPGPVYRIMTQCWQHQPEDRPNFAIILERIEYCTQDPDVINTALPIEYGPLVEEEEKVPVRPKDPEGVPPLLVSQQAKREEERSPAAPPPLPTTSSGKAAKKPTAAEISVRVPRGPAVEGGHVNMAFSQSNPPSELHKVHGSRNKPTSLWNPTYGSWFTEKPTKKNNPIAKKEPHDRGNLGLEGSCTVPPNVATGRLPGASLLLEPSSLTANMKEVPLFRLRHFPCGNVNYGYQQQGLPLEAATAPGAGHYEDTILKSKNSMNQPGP
# [5] = biological target: T1, Activin receptor type-1B (Homo sapiens) (UniProt P36896); conditions: at 1 µM
# T1 sequence (whole entry): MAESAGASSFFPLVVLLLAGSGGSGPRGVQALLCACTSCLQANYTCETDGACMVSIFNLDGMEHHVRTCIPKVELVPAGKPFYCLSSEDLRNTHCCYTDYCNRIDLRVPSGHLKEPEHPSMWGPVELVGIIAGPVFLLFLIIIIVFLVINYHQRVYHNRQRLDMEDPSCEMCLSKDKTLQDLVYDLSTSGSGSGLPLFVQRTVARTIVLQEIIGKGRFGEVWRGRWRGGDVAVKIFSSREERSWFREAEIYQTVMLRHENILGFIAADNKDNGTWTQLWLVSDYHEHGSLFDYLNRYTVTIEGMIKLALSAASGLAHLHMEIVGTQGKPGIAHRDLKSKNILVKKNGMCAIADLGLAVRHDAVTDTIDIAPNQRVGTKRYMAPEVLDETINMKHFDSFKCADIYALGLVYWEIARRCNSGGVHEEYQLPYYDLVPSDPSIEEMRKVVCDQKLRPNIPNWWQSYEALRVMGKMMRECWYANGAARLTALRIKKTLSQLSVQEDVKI
# [6] = biological target: T1, Activin receptor type-1B (Homo sapiens); conditions: at 10 µM
# [7] = biological target: T2, AMP-activated protein kinase, AMPK (Homo sapiens) (UniProt P54646+O43741+P54619+Q9UGJ0+Q9Y478+Q13131+Q9UGI9); conditions: at 10 µM
# [8] = biological target: Serine/threonine-protein kinase PAK 5 (Homo sapiens) (UniProt Q9P286); conditions: at 1 µM
# [9] = biological target: Serine/threonine-protein kinase PAK 6 (Homo sapiens) (UniProt Q9NQU5); conditions: at 1 µM
# [10] = biological target: Serine/threonine-protein kinase PAK 6 (Homo sapiens) (UniProt Q9NQU5); conditions: at 10 µM
# [11] = biological target: PAS domain-containing serine/threonine-protein kinase (Homo sapiens) (UniProt Q96RG2); conditions: at 10 µM
# PAS domain-containing serine/threonine-protein kinase (Homo sapiens), sequence (Q96RG2 whole entry, the tested form may be a part): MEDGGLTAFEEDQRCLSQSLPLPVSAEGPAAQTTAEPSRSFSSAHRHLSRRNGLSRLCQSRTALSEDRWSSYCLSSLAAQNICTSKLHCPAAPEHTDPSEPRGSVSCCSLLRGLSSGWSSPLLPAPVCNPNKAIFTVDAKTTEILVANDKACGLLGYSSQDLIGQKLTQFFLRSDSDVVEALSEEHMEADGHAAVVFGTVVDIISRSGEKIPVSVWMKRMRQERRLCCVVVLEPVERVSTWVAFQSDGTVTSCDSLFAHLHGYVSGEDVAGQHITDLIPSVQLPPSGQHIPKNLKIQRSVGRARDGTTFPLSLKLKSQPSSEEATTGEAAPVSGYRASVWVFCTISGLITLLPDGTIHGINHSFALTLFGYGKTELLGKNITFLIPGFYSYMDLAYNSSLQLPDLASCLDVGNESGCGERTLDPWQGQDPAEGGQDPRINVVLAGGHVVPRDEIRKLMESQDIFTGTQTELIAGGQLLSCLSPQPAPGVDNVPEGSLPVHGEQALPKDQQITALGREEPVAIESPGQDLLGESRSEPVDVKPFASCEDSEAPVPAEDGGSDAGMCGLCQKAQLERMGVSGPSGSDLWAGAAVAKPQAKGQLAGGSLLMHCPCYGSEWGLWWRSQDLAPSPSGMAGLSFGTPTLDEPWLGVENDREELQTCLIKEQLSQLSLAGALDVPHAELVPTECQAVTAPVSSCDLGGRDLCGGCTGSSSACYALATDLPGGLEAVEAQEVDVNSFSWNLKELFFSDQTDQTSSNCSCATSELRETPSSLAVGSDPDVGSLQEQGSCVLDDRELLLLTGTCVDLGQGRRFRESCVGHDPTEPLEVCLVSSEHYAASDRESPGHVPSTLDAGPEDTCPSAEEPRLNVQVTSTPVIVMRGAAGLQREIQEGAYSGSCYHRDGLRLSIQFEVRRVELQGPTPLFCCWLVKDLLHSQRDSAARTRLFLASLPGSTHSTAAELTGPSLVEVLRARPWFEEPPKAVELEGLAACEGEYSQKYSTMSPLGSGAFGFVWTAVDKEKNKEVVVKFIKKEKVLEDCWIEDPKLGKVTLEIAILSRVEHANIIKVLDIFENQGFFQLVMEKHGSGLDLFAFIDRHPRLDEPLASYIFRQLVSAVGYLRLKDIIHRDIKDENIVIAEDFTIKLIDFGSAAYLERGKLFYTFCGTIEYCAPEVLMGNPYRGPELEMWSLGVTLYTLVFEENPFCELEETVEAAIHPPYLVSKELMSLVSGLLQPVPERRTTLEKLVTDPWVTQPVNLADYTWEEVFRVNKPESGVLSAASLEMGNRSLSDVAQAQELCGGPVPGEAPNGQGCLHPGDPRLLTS
# [12] = biological target: ALK tyrosine kinase receptor (Homo sapiens) (UniProt Q9UM73); conditions: at 10 µM
# [13] = biological target: T3, AMP-activated protein kinase (AMPK) alpha-1/beta-1/gamma-1 (Homo sapiens) (UniProt P54619+Q9Y478+Q13131); conditions: at 1 µM
# [14] = biological target: T3, AMP-activated protein kinase (AMPK) alpha-1/beta-1/gamma-1 (Homo sapiens); conditions: at 10 µM
# [15] = biological target: T2, AMP-activated protein kinase, AMPK (Homo sapiens); conditions: at 1 µM
# [16] = biological target: T4, NUAK family SNF1-like kinase 1 (Homo sapiens) (UniProt O60285); conditions: at 1 µM
# T4 sequence (whole entry): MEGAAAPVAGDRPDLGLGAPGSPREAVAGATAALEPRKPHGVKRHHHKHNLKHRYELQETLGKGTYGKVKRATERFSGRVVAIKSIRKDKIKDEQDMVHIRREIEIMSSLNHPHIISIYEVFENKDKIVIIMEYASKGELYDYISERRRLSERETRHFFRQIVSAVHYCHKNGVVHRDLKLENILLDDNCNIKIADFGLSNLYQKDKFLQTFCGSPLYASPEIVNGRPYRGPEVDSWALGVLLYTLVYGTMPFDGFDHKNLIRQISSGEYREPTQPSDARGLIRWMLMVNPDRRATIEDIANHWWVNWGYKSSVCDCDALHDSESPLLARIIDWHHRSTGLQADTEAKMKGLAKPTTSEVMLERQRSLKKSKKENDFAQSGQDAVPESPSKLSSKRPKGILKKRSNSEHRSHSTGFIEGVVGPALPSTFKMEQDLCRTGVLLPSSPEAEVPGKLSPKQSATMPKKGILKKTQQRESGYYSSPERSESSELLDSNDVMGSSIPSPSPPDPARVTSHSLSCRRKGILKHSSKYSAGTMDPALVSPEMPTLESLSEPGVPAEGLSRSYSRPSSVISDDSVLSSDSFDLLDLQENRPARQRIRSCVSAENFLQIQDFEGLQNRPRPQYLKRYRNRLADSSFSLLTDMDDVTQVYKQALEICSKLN
# [17] = biological target: T4, NUAK family SNF1-like kinase 1 (Homo sapiens); conditions: at 10 µM
# [18] = biological target: T5, Mitogen-activated protein kinase kinase kinase 5 (Homo sapiens) (UniProt Q99683); conditions: at 1 µM
# T5 sequence (whole entry): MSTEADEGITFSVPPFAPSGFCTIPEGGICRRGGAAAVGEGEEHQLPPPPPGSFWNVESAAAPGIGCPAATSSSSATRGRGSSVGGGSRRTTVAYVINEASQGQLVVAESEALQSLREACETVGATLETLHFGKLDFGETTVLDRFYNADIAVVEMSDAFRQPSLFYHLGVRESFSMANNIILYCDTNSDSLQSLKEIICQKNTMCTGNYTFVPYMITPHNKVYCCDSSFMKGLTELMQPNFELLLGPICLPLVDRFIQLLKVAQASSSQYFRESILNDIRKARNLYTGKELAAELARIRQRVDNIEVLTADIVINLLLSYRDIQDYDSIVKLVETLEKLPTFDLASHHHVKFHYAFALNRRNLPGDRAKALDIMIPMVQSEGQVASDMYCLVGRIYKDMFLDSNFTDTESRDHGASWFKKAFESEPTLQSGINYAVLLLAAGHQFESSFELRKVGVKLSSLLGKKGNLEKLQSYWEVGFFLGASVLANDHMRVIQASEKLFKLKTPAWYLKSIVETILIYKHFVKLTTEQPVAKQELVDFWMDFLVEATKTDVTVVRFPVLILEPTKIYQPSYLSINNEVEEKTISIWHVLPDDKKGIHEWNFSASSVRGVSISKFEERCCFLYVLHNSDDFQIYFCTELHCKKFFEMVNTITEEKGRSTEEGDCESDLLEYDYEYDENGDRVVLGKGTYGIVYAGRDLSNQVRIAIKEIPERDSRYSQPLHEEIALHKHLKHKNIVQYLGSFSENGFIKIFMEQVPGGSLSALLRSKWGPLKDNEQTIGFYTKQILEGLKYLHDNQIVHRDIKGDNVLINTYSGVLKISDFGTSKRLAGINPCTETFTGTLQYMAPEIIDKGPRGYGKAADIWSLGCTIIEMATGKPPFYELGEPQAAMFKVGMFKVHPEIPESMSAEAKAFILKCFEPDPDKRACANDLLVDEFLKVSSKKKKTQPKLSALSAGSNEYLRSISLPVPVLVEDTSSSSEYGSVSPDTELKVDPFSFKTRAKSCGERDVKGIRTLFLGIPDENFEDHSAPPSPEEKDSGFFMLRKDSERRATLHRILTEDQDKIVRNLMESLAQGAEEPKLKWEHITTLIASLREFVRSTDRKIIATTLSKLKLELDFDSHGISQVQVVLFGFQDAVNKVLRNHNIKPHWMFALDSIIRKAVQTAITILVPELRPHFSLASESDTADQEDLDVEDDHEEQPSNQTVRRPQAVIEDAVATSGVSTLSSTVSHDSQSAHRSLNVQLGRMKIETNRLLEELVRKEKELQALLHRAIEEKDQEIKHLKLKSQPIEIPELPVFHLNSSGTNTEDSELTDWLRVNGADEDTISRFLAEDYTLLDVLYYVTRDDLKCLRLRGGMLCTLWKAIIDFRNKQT
# Activated CDC42 kinase 1 (Homo sapiens), sequence (Q07912 whole entry, looked up): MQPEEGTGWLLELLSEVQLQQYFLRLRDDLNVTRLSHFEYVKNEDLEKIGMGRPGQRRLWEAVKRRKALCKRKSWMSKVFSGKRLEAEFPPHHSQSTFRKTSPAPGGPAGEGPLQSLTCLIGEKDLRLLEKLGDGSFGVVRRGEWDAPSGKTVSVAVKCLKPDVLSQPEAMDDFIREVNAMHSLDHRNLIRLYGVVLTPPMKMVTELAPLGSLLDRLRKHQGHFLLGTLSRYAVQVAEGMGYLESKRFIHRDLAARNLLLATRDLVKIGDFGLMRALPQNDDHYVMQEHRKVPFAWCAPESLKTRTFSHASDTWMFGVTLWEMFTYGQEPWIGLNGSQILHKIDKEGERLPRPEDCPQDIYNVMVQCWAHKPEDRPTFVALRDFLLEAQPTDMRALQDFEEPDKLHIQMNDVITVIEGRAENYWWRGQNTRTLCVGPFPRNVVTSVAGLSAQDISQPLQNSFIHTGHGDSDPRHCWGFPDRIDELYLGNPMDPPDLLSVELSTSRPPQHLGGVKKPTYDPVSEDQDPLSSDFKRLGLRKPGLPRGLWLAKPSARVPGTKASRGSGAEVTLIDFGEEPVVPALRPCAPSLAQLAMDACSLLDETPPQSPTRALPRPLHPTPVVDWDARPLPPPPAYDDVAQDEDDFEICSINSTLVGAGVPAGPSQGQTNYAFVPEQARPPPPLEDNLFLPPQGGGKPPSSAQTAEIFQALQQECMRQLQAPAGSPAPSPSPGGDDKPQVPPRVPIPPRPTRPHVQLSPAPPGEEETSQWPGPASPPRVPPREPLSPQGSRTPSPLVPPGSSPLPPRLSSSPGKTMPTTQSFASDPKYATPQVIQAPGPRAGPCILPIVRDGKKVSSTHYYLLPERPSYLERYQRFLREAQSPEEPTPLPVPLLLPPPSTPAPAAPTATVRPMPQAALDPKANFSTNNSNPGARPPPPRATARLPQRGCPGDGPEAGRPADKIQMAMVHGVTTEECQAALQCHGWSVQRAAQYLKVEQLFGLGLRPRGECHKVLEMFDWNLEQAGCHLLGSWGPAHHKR
# Serine/threonine-protein kinase PAK 5 (Homo sapiens), sequence (Q9P286 whole entry, looked up): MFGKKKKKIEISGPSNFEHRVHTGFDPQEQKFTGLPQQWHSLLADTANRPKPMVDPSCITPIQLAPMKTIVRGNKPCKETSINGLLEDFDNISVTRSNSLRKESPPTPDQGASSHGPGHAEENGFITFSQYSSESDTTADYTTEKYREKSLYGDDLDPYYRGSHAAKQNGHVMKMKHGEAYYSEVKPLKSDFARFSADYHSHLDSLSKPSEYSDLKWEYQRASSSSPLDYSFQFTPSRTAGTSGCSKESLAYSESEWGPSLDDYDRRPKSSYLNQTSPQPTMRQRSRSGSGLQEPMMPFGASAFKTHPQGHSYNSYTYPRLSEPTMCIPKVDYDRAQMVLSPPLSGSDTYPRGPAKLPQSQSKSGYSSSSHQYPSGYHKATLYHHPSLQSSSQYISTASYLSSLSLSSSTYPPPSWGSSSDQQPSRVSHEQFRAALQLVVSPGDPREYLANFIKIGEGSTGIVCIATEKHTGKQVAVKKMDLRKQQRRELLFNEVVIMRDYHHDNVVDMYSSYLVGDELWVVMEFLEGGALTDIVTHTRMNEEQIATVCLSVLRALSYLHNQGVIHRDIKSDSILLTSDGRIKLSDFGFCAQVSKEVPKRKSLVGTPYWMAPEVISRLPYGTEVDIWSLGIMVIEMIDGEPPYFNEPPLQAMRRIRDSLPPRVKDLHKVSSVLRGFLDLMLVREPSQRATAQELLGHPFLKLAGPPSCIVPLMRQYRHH
smiles,measurement,setting,value
COc1ccc(COc2ccc(Cc3cnc(N)nc3N)cc2OC)cc1,residual activity,[1],100%
same,residual activity,[2],79%
same,residual activity,[3],68%
same,residual activity,[4],74%
same,residual activity,[5],120%
same,residual activity,[6],119%
same,residual activity,[7],82%
COc1cc2nccc(Oc3ccc(NC(=O)Nc4cc(C)on4)c(Cl)c3)c2cc1OC,residual activity,[8],82%
same,residual activity,[1],52%
same,residual activity,[9],104%
same,residual activity,[10],54%
same,residual activity,[11],62%
same,residual activity,[2],20%
same,residual activity,[3],6%
same,residual activity,[5],105%
same,residual activity,[6],57%
same,residual activity,[7],82%
COc1ccc2c(c1)c(C1=C(c3c[nH]c4ccccc34)C(=O)NC1=O)cn2CCCN(C)C,residual activity,[11],32%
same,residual activity,[2],65%
same,residual activity,[3],21%
same,residual activity,[4],80%
same,residual activity,[12],64%
same,residual activity,[6],47%
same,residual activity,[13],52%
same,residual activity,[14],11%
same,residual activity,[15],38%
same,residual activity,[7],5%
same,residual activity,[16],37%
same,residual activity,[17],10%
Nc1nccc(-c2c(-c3ccc(F)cc3)ncn2C2CCNCC2)n1,residual activity,[3],39%
same,residual activity,[6],40%
same,residual activity,[7],70%
same,residual activity,[17],77%
N#C/C(=C\c1ccc(O)c(O)c1)C(=O)NCc1ccccc1,residual activity,[1],85%
same,residual activity,[11],55%
same,residual activity,[2],88%
same,residual activity,[3],62%
same,residual activity,[13],87%
same,residual activity,[14],53%
same,residual activity,[15],124%
same,residual activity,[7],70%
same,residual activity,[16],100%
same,residual activity,[17],100%
COc1ccc(CNC(=O)Nc2ncc([N+](=O)[O-])s2)cc1,residual activity,[11],110%
same,residual activity,[2],77%
same,residual activity,[3],55%
same,residual activity,[4],70%
same,residual activity,[12],64%
same,residual activity,[6],109%
O=C(Nc1nc2ccccc2n1CCN1CCOCC1)c1cccc([N+](=O)[O-])c1,residual activity,[11],84%
same,residual activity,[2],81%
same,residual activity,[3],55%
same,residual activity,[4],70%
same,residual activity,[12],75%
same,residual activity,[15],79%
same,residual activity,[7],83%
same,residual activity,[17],66%
same,residual activity,[18],113%
Fc1ccc(-c2nc3n(c2-c2ccncc2)CCS3)cc1,residual activity,[2],87%
same,residual activity,[3],79%
same,residual activity,[4],86%
same,residual activity,[12],94%
same,residual activity,[5],100%
same,residual activity,[6],29%
same,residual activity,[17],90%
same,residual activity,[18],96%
N#C/C(=C1/Nc2ccccc2S1)c1ccnc(NCCc2cccnc2)n1,residual activity,[8],84%
same,residual activity,[1],72%
same,residual activity,[3],12%
same,residual activity,[4],64%
same,residual activity,[12],18%
same,residual activity,[14],70%
same,residual activity,[15],99%
same,residual activity,[7],67%
same,residual activity,[16],97%
same,residual activity,[17],82%
same,residual activity,[18],78%
O=c1c(-c2ccc(F)cc2)c(-c2ccncc2)[nH]n1-c1ccc(Cl)cc1,residual activity,[3],66%
same,residual activity,[12],65%
same,residual activity,[6],22%
same,residual activity,[18],100%
